High-throughput results from PubChem BioAssay.
PLK1 PBD inh – qHTS for Inhibitors of PLK1-PDB (polo-like kinase 1 - polo-box domain): Primary Screen. Plk1 PBD binding of FITC phosphopeptide, fluorescence polarization. hit rate 2.8% among 360,000. Potency, µM, for inactives: max response, negative = inhibition, usual class: inhibitors. AID 720504, 2013; note: series mostly up to about 57 µM; % is set by controls: 0 for no effect and ±100 for the full control effect; nearly all actives have a fitted effect of over 65% in size
VDR inhibitor – Inhibitors of the vitamin D receptor (VDR): qHTS. VDR-SRC2-3 peptide fluorescence polarization, 2 h. hit rate 0.93% among 400,000. Potency, µM, for inactives: max response, negative = inhibition, most hits filed as inhibitors. Vitamin D3 receptor (Homo sapiens), P11473; note: % is set by controls: 0 for no effect and ±100 for the full control effect
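Fluorescence polarization assay of small-molecule disruption of VDR binding to coregulator peptide SRC2-3. Compounds and controls pin-transferred, then read after 2 h incubation at ambient room temperature.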
BAZ2B inh – qHTS Assay for Inhibitors of BAZ2B; AlphaScreen BAZ2B-H3K14Ac peptide displacement; Potency, µM (doses to about 114 µM), for inactives: top-dose activity change, negative = inhibition, actives largely listed as inhibitors; hit rate 4.4% among 360,000; note: % is set by controls: 0 for no effect and ±100 for the full control effect; nearly all actives have a fitted effect of over 60% in size
Target sequence (Q9UIF8 whole entry, looked up): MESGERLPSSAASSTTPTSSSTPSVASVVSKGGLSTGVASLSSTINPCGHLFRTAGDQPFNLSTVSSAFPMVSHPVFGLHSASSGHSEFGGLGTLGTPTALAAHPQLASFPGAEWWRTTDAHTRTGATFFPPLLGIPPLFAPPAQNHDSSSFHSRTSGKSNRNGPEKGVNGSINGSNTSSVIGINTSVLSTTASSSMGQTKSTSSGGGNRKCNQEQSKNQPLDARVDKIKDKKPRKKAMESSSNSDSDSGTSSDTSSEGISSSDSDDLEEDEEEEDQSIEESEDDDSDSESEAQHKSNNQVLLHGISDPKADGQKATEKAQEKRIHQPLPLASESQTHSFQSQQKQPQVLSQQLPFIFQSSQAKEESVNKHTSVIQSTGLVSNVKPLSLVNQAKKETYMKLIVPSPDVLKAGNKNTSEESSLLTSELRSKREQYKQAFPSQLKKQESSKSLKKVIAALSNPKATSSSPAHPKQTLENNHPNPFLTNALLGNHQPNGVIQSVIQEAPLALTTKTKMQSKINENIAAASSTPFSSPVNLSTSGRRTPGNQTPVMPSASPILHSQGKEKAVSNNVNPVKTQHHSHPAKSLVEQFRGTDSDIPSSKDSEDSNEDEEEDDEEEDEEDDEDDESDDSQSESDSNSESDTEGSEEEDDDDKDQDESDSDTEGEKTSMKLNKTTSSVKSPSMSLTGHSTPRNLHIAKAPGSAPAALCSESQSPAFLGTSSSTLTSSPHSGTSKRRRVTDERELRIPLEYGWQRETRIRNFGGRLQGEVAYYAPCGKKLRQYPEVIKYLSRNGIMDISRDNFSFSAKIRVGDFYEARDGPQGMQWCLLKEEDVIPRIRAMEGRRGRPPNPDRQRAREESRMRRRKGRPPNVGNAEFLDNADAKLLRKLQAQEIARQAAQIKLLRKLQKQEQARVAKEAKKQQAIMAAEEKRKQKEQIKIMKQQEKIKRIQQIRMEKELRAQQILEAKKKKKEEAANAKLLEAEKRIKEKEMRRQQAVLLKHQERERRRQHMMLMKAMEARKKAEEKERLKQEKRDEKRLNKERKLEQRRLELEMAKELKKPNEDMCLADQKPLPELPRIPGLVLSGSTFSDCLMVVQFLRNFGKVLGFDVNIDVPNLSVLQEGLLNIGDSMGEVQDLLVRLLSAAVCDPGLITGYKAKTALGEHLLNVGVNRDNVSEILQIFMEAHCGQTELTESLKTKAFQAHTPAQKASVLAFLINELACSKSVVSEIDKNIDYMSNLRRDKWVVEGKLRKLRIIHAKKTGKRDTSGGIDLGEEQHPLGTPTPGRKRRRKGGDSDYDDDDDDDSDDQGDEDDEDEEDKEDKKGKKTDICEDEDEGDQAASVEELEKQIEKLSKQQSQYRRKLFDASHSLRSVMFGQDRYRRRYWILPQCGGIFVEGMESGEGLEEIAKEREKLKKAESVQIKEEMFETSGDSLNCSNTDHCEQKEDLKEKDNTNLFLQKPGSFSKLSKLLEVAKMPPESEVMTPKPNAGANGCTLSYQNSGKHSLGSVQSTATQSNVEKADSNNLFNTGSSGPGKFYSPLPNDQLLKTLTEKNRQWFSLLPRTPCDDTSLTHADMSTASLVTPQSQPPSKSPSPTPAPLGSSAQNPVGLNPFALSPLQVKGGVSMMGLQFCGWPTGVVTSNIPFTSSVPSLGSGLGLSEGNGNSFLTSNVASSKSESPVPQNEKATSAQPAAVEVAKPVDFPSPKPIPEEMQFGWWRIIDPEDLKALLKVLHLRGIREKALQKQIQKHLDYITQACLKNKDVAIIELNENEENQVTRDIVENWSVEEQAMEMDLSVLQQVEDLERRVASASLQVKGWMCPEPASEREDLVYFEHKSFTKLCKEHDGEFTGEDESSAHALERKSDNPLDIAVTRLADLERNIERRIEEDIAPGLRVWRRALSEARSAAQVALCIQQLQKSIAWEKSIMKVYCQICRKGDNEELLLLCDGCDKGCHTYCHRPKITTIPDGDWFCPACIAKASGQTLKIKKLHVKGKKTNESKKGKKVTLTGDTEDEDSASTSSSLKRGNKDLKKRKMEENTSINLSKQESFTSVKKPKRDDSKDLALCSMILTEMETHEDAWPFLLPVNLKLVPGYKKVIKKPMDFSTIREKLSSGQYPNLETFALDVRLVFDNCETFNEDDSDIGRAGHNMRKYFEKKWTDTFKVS
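AlphaScreen displacement: compounds (up to 110uM) incubated 30 min at room temperature with a preformed 50 nM BAZ2B/50 nM biotinylated H3K14Ac peptide complex in PBS pH 7.4 with Tween-20. Donor and acceptor beads at 10 ug/mL final added, 20 min light-protected before reading.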
HP1b chromo inh – HTS for Inhibitors of HP1-beta Chromodomain Interactions with Methylated Histone Tails; Chromobox protein homolog 1 (Homo sapiens), P83916; AlphaScreen HP1-beta / biotin-H3K9me3 peptide binding; Potency, µM (doses to about 114 µM), for the others: at the highest dose activity change, negative = inhibition, actives largely listed as inhibitors; hit rate 0.56% among 390,000; AID 540317, 2011; note: nearly all actives have a fitted effect of over 70% in size
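AlphaScreen: HP1-beta (50 nM) preformed 30 min with biotin-H3(1-18)K9me3 peptide (50 nM) in PBS pH 7.4, 0.01% Tween-20. Compound added for 30 min at RT, then streptavidin donor/nickel chelate acceptor beads (10 ug/mL) for 30 min.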
G9a block – qHTS Assay for Inhibitors of Histone Lysine Methyltransferase G9a; hit rate 8.8% among 350,000; G9a H3K9 monomethylation, AlphaScreen, 2 h; Potency, µM (doses to about 102 µM), for inactives: at the top dose activity, negative = inhibition, actives largely listed as inhibitors; note: % is set by controls: 0 for no effect and ±100 for the full control effect; nearly all actives have a fitted effect of over 75% in size
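G9a (20 nM) was preincubated 15 min with compound, then reacted 2 h at room temperature with 500 nM biotin-H3K9 peptide and 20 µM SAM. Monomethyl-H3K9 detected by AlphaScreen using anti-H3K9me1 antibody.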
JMJD2A Tudor inh – qHTS Assay for Inhibitors of JMJD2A-Tudor Domain; Lysine-specific demethylase 4A (Homo sapiens), O75164; AlphaScreen JMJD2A-Tudor / H3K4me3 peptide binding; Potency, µM (top dose mostly 114 µM), without a hit: top-dose activity change, negative = inhibition, usual class: inhibitors; hit rate 4.4% among 390,000; note: % is set by controls: 0 for no effect and ±100 for the full control effect; nearly all actives have a fitted effect of over 50% in size
* hit, by the source's call; ? = inconclusive; . = no result given; [ ] = dose if it differs, or a comment. A selection: hits, their analogues and other compounds. The true share with any hit is near 11%. Calls come from the whole dose curve; as a rule, active = well fitted curve in the direction sought with a large enough effect; inconclusive = small, poorly fitted or top-dose-only effect, or another doubt; inactive = no such curve, though single readings can be large; an effect the other way counts as inactive or inconclusive. Potency is the fitted concentration of half-maximal effect.

SMILES	PLK1 PBD inh	VDR inhibitor	BAZ2B inh	HP1b chromo inh	G9a block	JMJD2A Tudor inh
O=S(=O)(Nc1ccc(N2CCCCC2)cc1)c1ccc(F)cc1	-2%	6%	79µM*	?	.	?
Cc1cc(C)nc(NC(=O)CSc2nn(-c3ccccc3)c(=S)s2)n1	-17%	4%	79µM*	12%	?	?
Nc1nc(SC2c3cccc4cccc(c34)C2NS(=O)(=O)c2ccccc2)n[nH]1 (stereo not drawn)	-24%	-5%	?	?	3.2µM*	-22%[57.1 µM]
COc1cc(C2/C(=C(\O)c3ccc4c(c3)OCCO4)C(=O)C(=O)N2Cc2ccco2)ccc1O (stereo not drawn)	-7%	-6%	-34%	5%	50µM*	-29%
Cc1nnc(SCC(=O)Nc2sccc2C(N)=O)s1	-18%	33%	4%	28%	?	-9%
C=CC(C1=CC(=O)C=CC1=O)c1ccccc1 (stereo not drawn)	.	35µM*	.	.	?	.
Cn1cc(S(=O)(=O)N2CCCCCC2)cc1C(=O)NCc1ccccc1Cl	.	4%	-13%	25%[57 µM]	-5%[59 µM]	-10%
COC(Cn1c(-c2cccc(S(=O)(=O)N(C)C)c2)n[nH]c1=S)OC	0%	-22%	.	0%	10µM*	7.9µM*
CCOC(=O)C1(C)CCCN(C(=O)C(c2ccccc2)c2ccccc2)C1 (stereo not drawn)	-9%	.	.	.	.	.
CCN(CCCNC(=O)CSc1cc(=O)n(CC)c2ccccc12)c1ccccc1	.	-13%	?	?	?	50µM*
CC1CN(CCCCOc2ccc(F)cc2)CC(C)O1 (stereo not drawn)	-12%	0%	50µM*	50µM*	10µM*	?
O=C1CCCC(O)=C1N=Nc1ccc2c(c1)OCO2	-5%	-12%	?	-30%	19%[59 µM]	?
Cc1ccc(NS(=O)(=O)c2ccc(-c3ccccc3)cc2)cc1C	.	.	.	.	.	-13%
CC(C)Nc1ccc(Nc2ccnc3cc4ccccc4cc23)cc1	2%	-16%	16µM*	25µM*	8.9µM*	11µM*
O=C(COC(=O)CCC(=O)c1ccc(F)cc1)Nc1ccc(N2CCOCC2)cc1	-1%	13%	-7%	30%	50µM*	-12%
O=C(NCc1ccc(Cl)cc1)NC1COc2ccccc2C1 (stereo not drawn)	.	-4%	3%	15%[57 µM]	20%[59 µM]	-9%
Cc1cccc(N2C(S)=C(C#N)C(=O)NC23CCCCC3)c1	4%	45µM*	?	35%	?	-18%
C#CCOCCOCCOCCNc1nc(N2CCN(C(=O)[C@H](CCC(=O)O)n3cc(C(N)CO)nn3)CC2)nc(N2CCN(C(=O)[C@H](Cc3ccc(O)cc3)n3cc(C(N)CC(C)C)nn3)CC2)n1 (stereo partly drawn)	.	.	32µM*	.	?	.
CC(=O)Nc1ccc(SCCN2CC[C@@H](C(C)(C)C)CCC2=O)cc1	11µM*	-25%	2%	33%	24%[2.33 µM]	-5%
O=C(/C=C/Nc1ccc(F)c(F)c1)c1cccs1	-22%	-20%	1%	31%	45µM*	-19%
CCCN1CCN(C(=S)Nc2ccccc2C(F)(F)F)CC1	-11%	-5%	-3%	24%	40µM*	-5%
Cn1c(N)c(C(=O)CSc2n[nH]c(-c3ccccc3)n2)c(=O)n(C)c1=O	-2%	-13%	8%	25%	5%[12.7 µM]	-24%
O=C(Cn1cnc([N+](=O)[O-])n1)N/N=C/c1ccccc1O	-1%	5%	14µM*	50%	95%[59 µM]	?
CN1CCc2cc(Cl)c(O)cc2C(c2ccccc2)C1 (stereo not drawn)	.	.	.	.	29%[12.7 µM]	.
CC(C)c1ccc(NS(=O)(=O)c2ccc3nc(-c4ccccc4)[nH]c3c2)cc1	.	4%	-3%	31%	11%[59 µM]	-17%
CCOC(=O)c1c(C)c(-c2ccccc2)n(CC(=O)Nc2cc(C)cc(C)c2)c1C	.	-15%	2%	25%	3%[59 µM]	1%
Cn1c(-c2cc3c(C(F)(F)F)nn(C)c3s2)n[nH]c1=S	-5%	10%	-35%	-11%	32µM*	11µM*
Cc1ccc(S(=O)(=O)N(Cc2cc3ccc(C)cc3[nH]c2=O)c2ccccc2)cc1	34µM*	-15%	-1%	-9%	2%	-8%[11.4 µM]
